# High-throughput results as filed in PubChem.
# The list is not random: actives were taken first. Their share in the collection is about 4.1%.
# Shn3 3UTR inh: reduces Shn3 3'UTR luciferase signal in osteoblasts; inhibition, % at 12.5 µM; Clone20 osteoblast Shn3 3'UTR firefly luciferase, 24 h; actives 0.52% (n = 360,000); AID 588674;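 active = mean inhibition of at least 75% with every replicate also reaching 75%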;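 note: 0% = median of neutral control wells and 100% = pilot-screen positive control compound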
# TWEAK-Fn14 inh: inhibitors of TWEAK-Fn14 interaction signaling | TWEAK-stimulated Fn14 reporter cells, luciferase luminescence, 8 h | inhibition, % at 10 µM | actives 2% (n = 360,000) | AID 1159606; in the data active = inhibition above about 50%
# Peg3 promoter: reduces Peg3 promoter-driven luciferase expression in HeLa. HeLa PEG-Prom luciferase reporter, luminescence, overnight. inhibition, % at 20 µM. actives 1.7% (n = 360,000). AID 588405;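 active = inhibition of at least 50% at 20 µM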
# TRPM1 prom inh: inhibitors of MITF-driven TRPM1 promoter in melanoma cells | SK-MEL-5 TRPM1 promoter luciferase, 24 h | inhibition, % at 12.5 µM | actives 0.83% (n = 330,000) | AID 488899;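 active = mean inhibition across replicates of 60% or more, whatever share of single replicates reaches that level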
# EBV LMP1 NFkB: Epstein-Barr LMP1 NF-kappaB reporter inhibition; actives 0.69% (n = 350,000); LMP1-induced NF-kappaB luciferase reporter cells, luminescence; inhibition, % at 12.5 µM; AID 504558; in the data active = inhibition above about 41%;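 note: 0% = neutral control wells and 100% = reference inhibitor control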
# TROY signal inh: blocks TROY-dependent signaling in reporter cells; actives 0.98% (n = 360,000); AID 1347056; Q293 LMP1-TROYcd NF-kB luciferase reporter, 4 h; inhibition, % at 10 µM;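 active = compounds whose plate-normalised and pattern-corrected inhibition of the luciferase reporter signal at the single screening dose is 50% or more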
# Starred values were filed as active, the others as inactive; · = no result given.
SMILES,Shn3 3UTR inh,TWEAK-Fn14 inh,Peg3 promoter,TRPM1 prom inh,EBV LMP1 NFkB,TROY signal inh
CN(CC(=O)Nc1cccc(F)c1)C(=O)c1ccc(N2CCCCC2)c([N+](=O)[O-])c1,41,-6,-76,-1,6,-22
COC(=O)c1cc(=O)n(Cc2ccc(F)cc2)c(=Nc2ccccc2)s1,-1,32,55*,20,-3,3
O=C(CCNS(=O)(=O)c1ccc2c(c1)CCC(=O)N2)Nc1ccc2c(c1)OCCO2,23,68*,-38,11,6,56*
COCCNC(=O)C1CC(c2ccccc2C(F)(F)F)=NO1 (centres undefined),15,-6,3,-14,0,2
COc1ccccc1-c1nnc(SC(C)C(=O)NCC2CCCO2)n1C (centres undefined),1,7,11,11,-8,-1
O=C(Nc1ccc2c(c1)CCC2)c1cc(S(=O)(=O)Nc2ccc(F)cc2)c(Cl)cc1Cl,-16,52*,2,0,-2,37
COc1ccc(C(NC(=O)c2cccnc2)c2cc(Cl)c3cccnc3c2O)cc1OC (centres undefined),93*,15,34,19,35,17
Cc1ccc(C2CC(c3cccs3)=NN2C(=O)CCl)cc1 (centres undefined),-22,65*,28,51,-13,-46
CC(C)C[C@@H]1COc2cc(N3CC[C@H](O)C3)ccc2S(=O)(=O)N1,·,4,·,·,·,-5
COc1ccc(CCNC(=O)c2cc3cc(F)ccc3nc2C)cc1OC,6,51*,16,8,10,15
COc1cc(-c2cc(NC(C)=O)c3ncc(-c4cc(OC)c(OC)c(OC)c4)n3c2)cc(OC)c1OC,9,50*,52*,·,·,6
COc1ccc(S(=O)(=O)N2CCOCC2)cc1NC(=O)c1ccccc1C,0,-12,19,9,2,4
CS(=O)(=O)c1ccc(C(=O)OCC(=O)N2CCOCC2)cc1[N+](=O)[O-],95*,40,0,·,·,3
CC(C)(C)S(=O)N1Cc2cc(C(=O)NCc3ccc4c(c3)OCO4)nc(-c3cccc(-c4cc5ccccc5o4)c3)c2[C@@H]1CCO (some centres undefined),12,-46,33,·,·,15
CN(C)C1=NC[C@H](Cc2ccccc2)N1CCCC1CCCC1,86*,-18,-1,-26,4,1
CCCc1[nH]n(-c2nc3ccccc3s2)c(=O)c1C=NCCCOC,-27,-6,-8,-3,-8,-19
CC(C)(C)C(=O)Nc1ccc(N=Nc2ccccc2)cc1,39,4,2,20,-4,83*
Cc1ccc(NC(=O)CSc2ccccc2NC(=O)c2ccccc2Cl)cc1Cl,2,73*,-23,-2,-13,17
CCN1CCN(c2cc(C)c3cc(NC(=S)N4CC(C)CC(C)C4)ccc3n2)CC1 (centres undefined),4,14,15,-10,9,54*
Cc1ccc(OCc2cc(C(=O)N3CCCC(O)C3)no2)cn1 (centres undefined),-21,10,-43,-23,0,-32
CCN(CC(=O)NC1CCS(=O)(=O)C1)S(=O)(=O)c1ccc(Br)cc1 (centres undefined),4,-6,-3,-12,-2,-11
CCOC(=O)CSC1=NC(=O)/C(=C/c2ccc(OC)cc2)S1,9,-8,102*,82*,-17,-75
Cc1cc(NC(=O)c2ccc(C)s2)n(-c2nc3ccccc3[nH]2)n1,16,2,31,-7,67*,-24
O=C(O)CCCC(=O)Nc1ccccc1C(=O)N1CCCC1,-6,6,23,-4,4,-4
COc1ccc(CC(=O)NNC(=O)c2cc(C)[nH]n2)cc1,-15,4,62*,-3,-2,-10
Nc1ccccc1C(=O)NCCCN1CCN(c2cccc(Cl)c2)CC1,-18,17,27,12,-3,24
COC(=O)c1ccccc1NC(=O)CSc1nc(N)cc(=O)[nH]1,1,31,13,11,-11,-15
COc1ccc(C(F)(F)F)cc1N/C=C/c1nnnn1-c1ccc2ccccc2c1,11,-1,2,4,-14,38
